# Reference: PubChem BioAssay (NCI)
# This is part of a sample that, as a whole, favours compounds with a hit. Of some 83,000 tested, about 20% had one in any assay.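 Single-concentration screen, 48 h exposure, 96-well plates. Endpoint: percent growth. Below 10 = active.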 A number with no mark means an inactive call. Activity calls are given as the source filed them.
# Columns and labels:
# Assay in all cases: NCI-60 one-dose screen, 48 h (100 = growth as untreated, 0 = no growth, -100 = all killed)
# Settings in all cases: 10 µM unless noted
# DU-145 prostate = tested on: DU-145 prostate
# K-562 leukemia = tested on: K-562 leukemia
# MALME-3M melanoma = tested on: MALME-3M melanoma
# MDA-MB-231 breast = tested on: MDA-MB-231 breast
# RXF 393 renal = tested on: RXF 393 renal
# SF-268 CNS = tested on: SF-268 CNS
# SF-295 CNS = tested on: SF-295 CNS
# SF-539 CNS = tested on: SF-539 CNS
# UACC-257 melanoma = tested on: UACC-257 melanoma
# M14 melanoma = tested on: M14 melanoma
Compound,growth (DU-145 prostate),growth (K-562 leukemia),growth (MALME-3M melanoma),growth (MDA-MB-231 breast),growth (RXF 393 renal),growth (SF-268 CNS),growth (SF-295 CNS),growth (SF-539 CNS),growth (UACC-257 melanoma),growth (M14 melanoma)
Nc1cnc(C(=O)NNc2nc3cc(F)ccc3n3cccc23)cn1,37.8%,23.7%,59.9%,35.9%,70.6%,36%,12.7%,33.9%,50.9%,23.3%
CCOCCNC1=C(Cl)C(=O)c2ccccc2C1=O,76.3%,91.8%,106%,116%,123%,101%,95.1%,121%,98.2%,110%
C/C(Cc1ccc(Cl)cc1)=C(\c1ccc(O)cc1)c1ccc(Cl)cc1,101%,89.3%,82.5%,96.6%,100%,95%,95.1%,107%,98.2%,83.7%
CS(=O)(=O)Nc1cc(-c2ccc3ncnc(Nc4ccc5c(cnn5Cc5cccc(F)c5)c4)c3c2)cnc1Cl,16.2%,19.4%,-36.1% (active),1.43% (active),-25.7% (active),1.24% (active),6.42% (active),-16.6% (active),20.2%,1.49% (active)
Oc1c(Br)cc(Br)c2ccc(Cn3cc(-c4ccc(C(F)(F)F)cc4)nn3)nc12,46.2%,6.39% (active),16.7%,96.3%,1.8% (active),85.7%,105%,56.2%,54.9%,48.6%
O=C(Nc1ccccc1)Nc1ncnc2c1ncn2-c1ccc(Cl)cc1,96.3%,99.6%,71.9%,80.8%,91.7%,97.1%,76.4%,107%,109%,98.9%
COc1cc(OC)c(/C=C/C(=O)c2c(OC)cccc2OC)c(OC)c1,6.79% (active),10.5%,51.4%,15%,-60.8% (active),32%,1.38% (active),-11.4% (active),43.6%,-44.3% (active)
COc1cc2cc(NCc3cccc(Cl)c3)nc(C)c2cc1OC,62.8%,8.28% (active),80.6%,41.6%,40.3%,41.3%,26.1%,5.02% (active),69.8%,29.4%
COC(=O)c1nc(-c2ccccc2)oc1S(=O)(=O)Cc1ccccc1,109%,2.87% (active),-78.7% (active),85.2%,96.8%,93.1%,103%,100%,85.1%,48%
CN(C)c1ccc(C(=O)OCCCCCCl)cc1,96.4%,106%,89%,87.4%,102%,94%,98.9%,96.1%,109%,95.3%
O=C(NCCNc1nccc(Nc2ccc(S(=O)(=O)Nc3ccccn3)cc2)n1)c1cccc([N+](=O)[O-])c1,109%,92.9%,108%,118%,108%,104%,103%,102%,95.3%,101%
COc1ccc(C(=O)c2cc3c(N)c(C(=O)Nc4ccc(C)cc4)sc3nc2C)cc1,17.3%,13.6%,36.1%,22%,-20.4% (active),39.4%,10% (active),-16% (active),58.1%,17.3%
CN1CCN(c2cc(Nc3cc(C4CC4)[nH]n3)nc(Nc3ccc(CC(=O)NCc4cccc(F)c4)cc3)n2)CC1,41.7%,20.7%,34.7%,14.4%,-56.5% (active),30.2%,49.4%,-22.9% (active),40.9%,23.7%
CC(=O)c1c(C)nc(SCC(=O)Nc2cccc(O)c2)n1-c1ccc(Cl)cc1,103%,105%,90.8%,82.1%,92%,96.2%,97.4%,105%,101%,94.4%
O=S(=O)(NCCCNc1nccc(-c2c(-c3ccc(F)c(O)c3)nc3sccn23)n1)c1ccccc1,69%,37.6%,0.08% (active),47.2%,26.4%,74.4%,92.6%,88.2%,19.6%,12.6%
COc1cc2c(cc1OCCCN1CCN(CCCOc3cc4c(cc3OC)C(=O)N3CCC[C@H]3C=N4)CC1)C=CC(C)(C)O2,-100% (active),-35.8% (active),-89.1% (active),-81.9% (active),-92% (active),-91.9% (active),-59.2% (active),-100% (active),-62.4% (active),-74.2% (active)
Cc1nc2sc(C(=O)Nc3cccc(Br)c3)c(N)c2cc1C(O)c1ccccc1 (stereo not given),23.8%,7.97% (active),55%,24.2%,28.2%,42.4%,40.2%,6.22% (active),38.8%,16.7%
CNC(=O)c1ccccc1Oc1nc(Nc2cc(OC)c(OC)c(OC)c2)ncc1Br,58.1%,77.2%,82.3%,75.4%,40.3%,59.3%,53%,71.1%,77%,47.7%
Cc1ccc2c(n1)C(=O)C(Br)=C(C1CCCC1)C2=O,105%,34.3%,110%,85.2%,89.3%,96.5%,103%,99.7%,99.3%,101%
Cn1cc(-c2csc(-c3c[nH]c4ccc(Br)cc34)n2)c2ccnc(Cl)c21,42.9%,17.6%,112%,54.8%,51%,86.7%,62.1%,67.6%,17.4%,43.2%
CC(C)(Sc1cc(C(C)(C)C)c(O)c(C(C)(C)C)c1)Sc1cc(C(C)(C)C)c(OC(=O)CCCC(=O)O)c(C(C)(C)C)c1,59.4%,41.6%,75.4%,74.2%,73.3%,63.1%,50.4%,62.7%,74.6%,54.6%
CCC(=C(c1ccc(OCCN2CCCCC2)cc1)c1ccc(OCCN2CCCCC2)cc1)c1ccc(Cl)cc1,-89.8% (active),-37% (active),-83.4% (active),-90.1% (active),-81.4% (active),-72.1% (active),-89.7% (active),-97.3% (active),-76.9% (active),-83.1% (active)
COC1/C=C/OC2(C)Oc3c(C)c(O)c4c(O)c(c(/C=N/Nc5ccc([N+](=O)[O-])cc5[N+](=O)[O-])c(O)c4c3C2=O)NC(=O)C(C)=C/C=C/C(C)C(O)C(C)C(O)C(C)C(OC(C)=O)C1C (stereo not given),39.4%,4.82% (active),29.2%,-7.83% (active),-74.3% (active),13.8%,81.1%,-2.39% (active),34.6%,11.4%
N#Cc1nc(-c2ccc(Cl)cc2)oc1S(=O)(=O)N1CCN(c2ccc(F)cc2)CC1,97.3%,24.6%,92.6%,103%,109%,97.6%,101%,98.3%,94.5%,95%
O=S(=O)(Nc1cc(F)cc(Cl)c1)c1ccc(-c2cnc(C3CC3)o2)cc1,35.6%,17.1%,52.1%,42.7%,14.8%,59.5%,22.4%,5.3% (active),62.9%,25.2%
COc1ccc2c(c1OC)CO[C@@H]2[C@H]1c2c(cc3c(c2OC)OCO3)CCN1S(=O)(=O)c1cn(C)cn1,11.1%,10.7%,45.6%,30.4%,-27.9% (active),40.8%,14.5%,-14.2% (active),56.2%,3.48% (active)
